# Results taken from PubChem BioAssay AID977622 (Broad Institute, 2014).
# In all, about 1,900 compounds went through this assay and fewer than 10 were called active. Roughly 39% stayed inconclusive and do not appear here.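 The calls were made as follows: active = Green signal of the normal strain falls at least twice as much as red signal of the resistant mutant, with overall culture growth loss under a set limit; inconclusive = no clear call, values can overlap the other calls; inactive = the rest.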 A selection follows.
# Legend:
# [1] = wild-type E. coli growth inhibition versus h38 humanized strain – h38 mutant RFP, wild-type GFP, cherry-pick, dose response (AID 977622); conditions: activity change: E. coli mixed culture, total growth OD600 at 50 uM, at 50 µM
# [2] = test system: E. coli h38 humanized mutant ribosome RFP fluorescence, mixed culture, 24 h; test: as above; conditions: h38 mutant RFP at 50 uM; at 50 µM
SMILES,activity change [1] [%],outcome [1],activity change [2] [%]
Cc1ccccc1CSCC(=O)Nc1ccccc1F,0.464,inactive,-14.9
Cc1ccc(-n2nnnc2SCC(=O)NC2CCCc3ccccc32)cc1 (centres undefined),,inactive,6.43
Cc1ccc(C(=O)Nc2cccc3[nH]c(C(F)(F)F)nc23)cc1,-24.3,inactive,-27.5
CS(=O)(=O)Nc1ccccc1C(=O)NCCSc1ccccc1,,inactive,-11.5
O=C(C[n+]1ccn(-c2ccccc2)c1)c1ccc([N+](=O)[O-])cc1,-2.75,inactive,-5.23
CCOC(=O)c1cnc2ccccc2c1NCc1ccco1,-29.3,inactive,-3.48
NC(=O)C1CCN(c2cc(Cl)ccc2[N+](=O)[O-])CC1,-7.61,inactive,-0.291
COCCn1c(SCc2nc3ccccc3s2)nc2ccccc21,15.3,inactive,9.77
CC(=O)c1cccc(NC(=O)COC(=O)CCC(=O)c2ccc(F)cc2)c1,-8.28,inactive,14.5
OCCC1CN(Cc2cnc(-c3ccc(Cl)cc3)nc2)CCN1C1CCCCC1 (centres undefined),-4.88,inactive,
CN1c2ccccc2-c2nc3ccccc3n2C1c1ccncc1 (centres undefined),-2.28,inactive,-4.12
C=C1c2cc3c(cc2NC(=S)N1Cc1ccccc1)OCO3,-19.2,inactive,-23.6
CC(=O)c1cccc(NC(=O)C2CCCN(S(C)(=O)=O)C2)c1 (centres undefined),4.2,inactive,
CC(C)CC#Cc1ccc([C@@H]2[C@@H](CO)N3C(=O)CN(C(=O)Cc4ccccc4)C[C@@H]23)cc1,9.26,inactive,19.9
OC(COc1ccc(Cl)cc1)CN1CCN(c2ccccn2)CC1 (centres undefined),-8.02,inactive,
CN(CC(=O)Nc1cccc(F)c1)C(=O)Cn1c(=O)oc2ccccc21,2.16,inactive,60
CCN(CC)S(=O)(=O)c1ccc(O)c(C(=O)OCC(=O)NC23CC4CC(CC(C4)C2)C3)c1,-19.8,inactive,
CC1(CCC(=O)N2CCCC(N3CCN(c4ccc(F)cc4)CC3)C2)CC1 (centres undefined),-2.02,inactive,22.3
CCc1ccc(NC(=O)CCc2c(C)nn(-c3ccc(N4CCCCC4)nn3)c2C)cc1,-4.17,inactive,-12.8
COc1cccc(C(=O)c2c[nH]c(C(=O)NCc3cccnc3)c2)c1,-3.41,inactive,13.5
COc1ccc(NS(=O)(=O)c2cc(NC(=O)CNC(=O)c3cccc(OC)c3)ccc2C)cc1,-27.6,inactive,-12.3
O=C(Nc1ccc(Cl)cn1)c1ccc([N+](=O)[O-])o1,-3.86,inactive,54.7
COc1cccc(CC(=O)OC(C)C(=O)NCc2ccc3c(c2)OCO3)c1 (centres undefined),-31,inactive,6.13
O=S(=O)(Cc1ccccc1)N1CCCCN2[C@@H](CO)[C@H](c3ccc(C#Cc4ccccc4)cc3)[C@@H]2C1,2.15,inactive,11.8
Nc1[nH]c(C(=O)c2ccccc2)c(-c2ccc(Cl)cc2)c1C(=O)NCCc1c[nH]c2ccccc12,-15.2,inactive,2
Cc1ccccc1-n1c([C@@H]2C[C@H]2c2ccccc2)n[nH]c1=S,-23.8,inactive,

SMILES,activity change [1] [%],outcome [1],activity change [2] [%]
COc1ccc(OC)c(NC(=O)COC(=O)CCNc2ccccc2OC)c1,-9.13,inactive,-0.869
Cc1ccc(NC(=O)c2ccc3c(c2)OCO3)cc1S(=O)(=O)N1CCOCC1,-35.8,inactive,-6.07
COc1ccc(NC(=O)CN(c2ccccc2OC)S(=O)(=O)c2cccs2)cc1Cl,-14.2,inactive,19
Cc1cccc(OCCC(=O)N(C)CC(=O)Nc2cccc3ccccc23)c1,-25.4,inactive,27.9
COCc1[nH]nc2c1C(c1ccc3c(c1)OCO3)N(c1ccc(OC)cc1)C2=O (centres undefined),1.74,inactive,
O=C(c1cc(COc2ccc(F)cc2F)on1)N1CCCC(c2ccccc2)C1 (centres undefined),5.17,inactive,-5.01
CCOC(=O)Cc1csc(SCC(=O)Nc2cc(C)ccc2OC)n1,-33.1,inactive,38.6
CC(=O)Nc1cccc(OCc2ccc([N+](=O)[O-])cc2)c1,-10.5,inactive,-23.9
CC(CCc1ccccc1)NC(=O)CNC(=O)COc1ccccc1 (centres undefined),-14.6,inactive,9.58
O=S(=O)(NOCc1ccc(Cl)cc1)c1ccc(Cl)cc1,-42.8,inactive,-52
O=C(c1cccc2ccccc12)C1CCCN(C(=O)CCc2cnccn2)C1 (centres undefined),-12,inactive,-5.75
C[C@@H]1CN([C@@H](C)CO)C(=O)c2cc(NC(=O)Nc3cccc4ccccc34)ccc2O[C@@H](C)CCCCO[C@H]1CN(C)C,-2.41,inactive,-18
C[C@]12C(=O)N(c3ccc(F)cc3)C(=O)N1[C@@H]1c3ccccc3OC[C@@H]1[C@H]2c1ccccc1,-20.2,inactive,-13.6
O=C(O)c1cccc2c1-c1ccc([N+](=O)[O-])cc1C2=O,-0.103,inactive,-6.27
COc1ccc([C@H]2C[C@H](O)C[C@@H](CCn3cc(-c4ccccc4)nn3)O2)cc1,-21.6,inactive,19.3
O=C(Nc1ccc(F)cc1)N1CCCCN2[C@@H](CO)[C@H](c3ccc(-c4ccncc4)cc3)[C@@H]2C1,12,inactive,-0.029
Cc1ccccc1S(=O)(=O)N1C[C@H]2CON(C)[C@H]2C[C@H]1c1cccc(-c2ccc(C#N)cc2)c1,-28.1,inactive,-10.7
CC(=O)Nc1cccc(OCCCOc2cccc([N+](=O)[O-])c2)c1,-16.8,inactive,44.4
Nc1[nH]c(C(=O)c2ccccc2)c(-c2ccc3c(c2)OCO3)c1C(=O)NCCc1c[nH]c2ccccc12,-18.1,inactive,-20.2
Cc1ccc2nc(-c3ccc(Cl)cc3)c(Cc3ccccc3C(F)(F)F)n2c1,-10.5,inactive,37.7
CC(C)n1nnnc1C1c2ccccc2C(=O)N1CCOc1ccccc1 (centres undefined),-14.1,inactive,-9.39
Cc1occc1-c1nnc(SCC(=O)Nc2nc(-c3ccccc3)cs2)o1,-4.96,inactive,8.71
O=C(O)CC(CC(=O)Nc1ccc2ccccc2n1)c1ccccc1 (centres undefined),-7.83,inactive,7.39
CCOC(=O)c1cccc(OC(=O)CCNC(=O)c2ccc(Cl)cc2)c1,-36.4,inactive,-3.29
C[C@H]1CN([C@@H](C)CO)C(=O)CCCn2nncc2CO[C@@H]1CN(C)Cc1ccccc1C(F)(F)F,-28.1,inactive,-45.2
Cn1nc(C(=O)Nc2cccc(S(=O)(=O)N3CCCCC3)c2)c2ccccc2c1=O,-5.66,inactive,-3.97

SMILES,activity change [1] [%],outcome [1],activity change [2] [%]
O=S1(=O)N[C@H](Cc2ccccc2)COc2cc(N3CCSCC3)ccc21,-14.3,inactive,12
CN(CCOc1ccccc1)S(=O)(=O)c1ccccc1C#N,-20.9,inactive,
CN(C)S(=O)(=O)c1cccc(C(=O)OCC(=O)c2ccc3c(c2)NC(=O)CO3)c1,-6.04,inactive,
O=C(COC(=O)C1CC2C=CC1C2)Nc1ccc([N+](=O)[O-])cc1 (centres undefined),-15.1,inactive,-8.7
C[C@@H]1CN([C@@H](C)CO)C(=O)CCCn2nncc2CO[C@H]1CN(C)C(=O)Nc1cccc(C(F)(F)F)c1,-2.42,inactive,-7.01
Fc1cccc(Cc2c(-c3ccco3)nc3c4ccccc4ccn23)c1,3.21,inactive,15.9
O=C(c1ccccc1)C1Oc2ccccc2C2CC(c3cccs3)=NN12 (centres undefined),-7.77,inactive,46.5
C=CCSc1cc(C)nc2c(-c3ccccc3)c(C)nn12,-4.42,inactive,-3.25
Cc1cc(C)c(OCC(=O)OCC(=O)N2CCc3ccccc3C2)c(C)c1,-18.4,inactive,-19.1
Cc1noc(C)c1NC(=O)Nc1ccc2c(c1)C(=O)N([C@H](C)CO)C[C@H](C)[C@H](CN(C)C(=O)Nc1ccc3c(c1)OCO3)OCCCC[C@@H](C)O2,-29.4,inactive,-22.3
COc1ccccc1NC(=O)CSc1nccn1Cc1ccc(F)cc1,-34.2,inactive,-43.9
COc1cc2ccccc2cc1C(=O)NCC(c1cccs1)N(C)C (centres undefined),-20.3,inactive,10.8
COc1cccc(NC(=O)N(C)C[C@H]2Oc3ncc(C#Cc4cccnc4)cc3C(=O)N([C@H](C)CO)C[C@H]2C)c1,-8.41,inactive,-2.54
O=C(O)CC(CC(=O)Nc1ccc(Oc2ccccc2)cc1)c1ccccc1 (centres undefined),-38.6,inactive,-21.4
Cc1onc(-c2ccccc2Cl)c1C(=O)N1CCN(Cc2ccc3c(c2)OCO3)CC1,-18.8,inactive,-29.8
Cc1cc(C)nc(SCCC(=O)Nc2ccccc2Cl)n1,,inactive,4.04
C=CCNc1ccc2c(c1)OC[C@H](CC(C)C)NS2(=O)=O,-16.5,inactive,-12.1
CCCCCCCNC(=O)c1ccc(N2CCC3(CC2)OCCO3)c([N+](=O)[O-])c1,-71.7,inactive,33.2
CCn1nc(C)cc1C(=O)N1CCCC(C(=O)c2ccc3ccccc3c2)C1 (centres undefined),-3.63,inactive,3.47
CSc1ccccc1C(=O)NCCc1ccc(S(=O)(=O)N2CCCCC2)cc1,-6.73,inactive,
CCOc1ncccc1C(=O)OCC(=O)NCCCc1ccccc1,-34.2,inactive,13.1
Cn1cc(CN2CCCC(C(=O)Nc3cccc(-c4cc5ccccc5[nH]4)c3)C2)cn1 (centres undefined),-25.9,inactive,-29
COc1ccccc1CC(=O)NCCCc1ccccc1,0.195,inactive,28.9
CN1C(=O)c2cc(NC(=O)c3cccc(F)c3)ccc2OC[C@H]2O[C@@H](CC(=O)NCC3CCCCC3)CC[C@@H]21,-45.8,inactive,-19.3
C[C@H](CO)N1C[C@H](C)[C@H](CN(C)C(=O)Nc2ccc(F)cc2)Oc2c(NC(=O)Nc3ccccc3)cccc2C1=O,-24.1,inactive,16.4
